# Records with an inconclusive call do not appear. A call without a number means that no potency is given here. Unmarked numbers belong to inactive results. The source made the active and inactive calls. Unless noted, the call rests on the fitted dose curve; in most records, active means well fitted curve in the direction sought with a large enough effect; inconclusive means small, poorly fitted or top-dose-only effect, or another doubt; inactive means no such curve, though single readings can be large; an effect the other way counts as inactive or inconclusive.
# Tests used:
# [1] = target: Aldehyde dehydrogenase, mitochondrial (Homo sapiens) (UniProt P05091); test: qHTS for Inhibitors of the Aldehyde Dehydrogenase Family (ALDH2) Validation screens (AID 2061302; active means well fitted inhibition curve with a large enough effect; title and protocol of this record describe different tests); conditions: ALDH inhibition qHTS; series mostly up to 42.6 µM
# [2] = target: Retinaldehyde dehydrogenase 3 (Homo sapiens) (UniProt P47895); test: qHTS for Inhibitors of the Aldehyde Dehydrogenase Family (ALDH1A3) Validation screen (AID 2061312); conditions: ALDH1A3 enzyme inhibition qHTS validation, fluorescence; series mostly up to 84.7 µM; further: nearly all actives have a fitted effect of over 45% in size
# [3] = BET inhibitor-based combinations targeting novel dependencies in MECOM-rearranged (r) AML: SET-2 cell line (AID 2202231); conditions: SET-2 AML cells viability, CellTiter-Glo luminescence, 48 h; viability: stronger effect = lower value, concentration not given here; further: nearly all actives have a fitted effect of over 35% in size; further: potency means the concentration at half of the fitted maximal effect
# How it was run: (§1)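 Readout: CellTiter-Glo luminescence. Exposure: 48 h, 11 concentrations, 500 cells/well. Metric: AUC and within-line Z-AUC after DMSO/empty-well normalization.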
# [4] = BET inhibitor-based combinations targeting novel dependencies in MECOM-rearranged (r) AML: OCI-AML3 cell line (AID 2202232); conditions: CellTiter-Glo luminescence, 48 h; Potency: OCI-AML3 viability; series mostly up to 46 µM; further: nearly all actives have a fitted effect of over 35% in size; further: potency means the concentration at half of the fitted maximal effect
# How it was run: as §1
# [5] = BET inhibitor-based combinations targeting novel dependencies in MECOM-rearranged (r) AML: MV-4-11 cell line (AID 2202233); conditions: MV-4-11 AML viability, CellTiter-Glo luminescence, 48 h; series mostly up to 46 µM; further: nearly all actives have a fitted effect of over 45% in size; further: potency means the concentration at half of the fitted maximal effect
# How it was run: (§2)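 Seeding density was 500 cells/well, and drug exposure lasted 48 hr under standard culture conditions. Read-out used CellTiter-Glo reagent with a 15 min room-temperature incubation before luminescence measurement; AUC and Z-AUC summarize the normalized responses.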
# [6] = BET inhibitor-based combinations targeting novel dependencies in MECOM-rearranged (r) AML: HNT-34 cell line (AID 2202234); conditions: HNT-34 AML viability, CellTiter-Glo luminescence, 48 h; series mostly up to 46 µM; further: nearly all actives have a fitted effect of over 35% in size; further: potency means the concentration at half of the fitted maximal effect
# How it was run: as §2
# [7] = BET inhibitor-based combinations targeting novel dependencies in MECOM-rearranged (r) AML: UCSD-AML1 cell line (AID 2202235); conditions: UCSD-AML1 AML cells viability, CellTiter-Glo, 48 h; series mostly up to 46 µM; further: nearly all actives have a fitted effect of over 40% in size
# How it was run: as §2
# [8] = BET inhibitor-based combinations targeting novel dependencies in MECOM-rearranged (r) AML: AML-191 cell line (AID 2202236; further: nearly all actives have a fitted effect of over 35% in size; further: potency means the concentration at half of the fitted maximal effect); conditions: AML-191 viability, CellTiter-Glo luminescence, 48 h; series mostly up to 46 µM
# How it was run: as §1
# [9] = BET inhibitor-based combinations targeting novel dependencies in MECOM-rearranged (r) AML: AML-194 cell line (AID 2202237; further: nearly all actives have a fitted effect of over 40% in size); conditions: AML-194 (MECOM-r AML) viability, CellTiter-Glo, 48 h; series mostly up to 46 µM
# How it was run: as §1
smiles,measurement,setting,value
C[C@H](NC(CCc1ccccc1)C(=O)O)C(=O)N1CCC[C@H]1C(=O)O (some centres undefined),Potency,[1],inactive
same,Potency,[2],inactive
Nc1ccc2c3c(cccc13)C(=O)NC2=O,Potency,[1],inactive
same,Potency,[2],inactive
NC(N)=NCCC[C@H](N)C(=O)O,Potency,[1],inactive
same,Potency,[2],inactive
COc1cc2c(cc1O)CC[C@@H]1[C@@H]2CC[C@]2(C)[C@@H](O)CC[C@@H]12,Potency,[1],inactive
same,Potency,[2],inactive
Cn1c(=O)c(-c2c(Cl)cccc2Cl)cc2cnc(Nc3ccc(N4CCOCC4)cc3)nc21,Potency,[1],inactive
same,Potency,[2],inactive
Cc1nc2c([nH]1)c(=O)n(C)c(=O)n2Cc1ccco1,Potency,[1],inactive
same,Potency,[2],inactive
O=C1NC(O)=NC1(c1ccccc1)c1ccccc1,Potency,[1],inactive
same,Potency,[2],inactive
C[C@@H](NCCc1ccc(O)cc1)[C@@H](O)c1ccc(O)cc1,Potency,[1],inactive
same,Potency,[2],inactive
c1ccc2c(c1)CCCC2C1=NCCN1 (centres undefined),Potency,[1],inactive
same,Potency,[2],inactive
C[N+](C)(C)CCO,Potency,[1],inactive
same,Potency,[2],inactive
NC(N)=NCCCCN=C(N)N,Potency,[1],inactive
same,Potency,[2],inactive
CCN(CC)C(=O)c1ccc(O)c(OC)c1,Potency,[1],inactive
same,Potency,[2],inactive
O=c1cc(-c2ccccc2)[nH]c2nc(Cl)ccc12,Potency,[1],inactive
same,Potency,[2],inactive
Nc1ccn([C@@H]2O[C@H](CO)[C@@H](O)[C@@H]2O)c(=O)n1,Potency,[1],inactive
same,Potency,[2],inactive
O=C(NOCC1CC1)c1cc(Br)c(F)c(F)c1Nc1ccc(I)cc1Cl,Potency,[1],inactive
same,Potency,[2],inactive
O=C(O)/C=C/c1cnc[nH]1,Potency,[1],inactive
same,Potency,[2],inactive
CNCCC(Oc1ccc(C(F)(F)F)cc1)c1ccccc1 (centres undefined),Potency,[1],inactive
same,Potency,[2],inactive
COc1ccc(C(=O)/C(Cc2cc(OC)c(OC)c(OC)c2)=C(\C(=O)O)c2ccc3c(c2)OCO3)cc1,Potency,[1],inactive
same,Potency,[2],inactive
COc1ccc(CN(CCN(C)C)c2ccccn2)cc1,Potency,[1],inactive
same,Potency,[2],inactive
CCN(CC)CCOC(=O)C1(C2CCCCC2)CCCCC1,Potency,[1],inactive
same,Potency,[2],inactive
C=C[C@@H]1CN2CC[C@@H]1C[C@H]2[C@H](O)c1ccnc2ccc(OC)cc12,Potency,[1],inactive
same,Potency,[2],inactive
CC(C)NCC(O)COc1cccc2ccccc12 (centres undefined),Potency,[1],inactive
same,Potency,[2],inactive
O=C(O)c1cccnc1Nc1cccc(C(F)(F)F)c1,Potency,[1],inactive
same,Potency,[2],inactive
CCN(CC)CC#CCOC(=O)C(O)(c1ccccc1)C1CCCCC1 (centres undefined),Potency,[1],inactive
same,Potency,[2],inactive
N[C@H]1CONC1=O,Potency,[1],inactive
same,Potency,[2],inactive
COc1cc(OC)c(/C=C2/C(=O)Nc3ccccc32)c(OC)c1,Potency,[1],inactive
same,Potency,[2],inactive
N[C@@H](Cc1ccc(F)cc1)C(=O)O,Potency,[1],inactive
same,Potency,[2],inactive
NCC(O)c1ccc(O)c(O)c1 (centres undefined),Potency,[1],inactive
same,Potency,[2],inactive
CN(C)c1ccc(/C=C2\C(=O)Nc3ccccc32)cc1,Potency,[1],inactive
same,Potency,[2],inactive
CC(C)NC[C@H](O)c1ccc(O)c(O)c1,Potency,[1],inactive
same,Potency,[2],inactive
CN(C)CCC(c1ccc(Br)cc1)c1ccccn1 (centres undefined),Potency,[1],inactive
same,Potency,[2],inactive
N=C(N)c1ccc(OCCCCCOc2ccc(C(=N)N)cc2)cc1 (tested in a mixture with another compound),Potency,[1],inactive
same,Potency,[2],inactive
CC(N=C(NC#N)Nc1ccncc1)C(C)(C)C (centres undefined),Potency,[1],inactive
same,Potency,[2],inactive
CCCC(CCC)C(=O)O,Potency,[1],inactive
same,Potency,[2],inactive
same,viability,[3],112%
same,Potency,[4],inactive
same,Potency,[5],inactive
same,Potency,[6],inactive
same,Potency,[7],inactive
same,Potency,[8],inactive
same,Potency,[9],inactive
CC(C)C(=O)Nc1ccc([N+](=O)[O-])c(C(F)(F)F)c1,Potency,[1],inactive
same,Potency,[2],inactive
same,viability,[3],93.1%
same,Potency,[7],inactive
same,Potency,[8],inactive
same,Potency,[9],inactive
COc1cc2c(c(OC)c1OC)-c1ccc(OC)c(=O)cc1[C@@H](NC(C)=O)CC2,Potency,[1],inactive
same,Potency,[3],66.1 nM (active)
same,Potency,[4],29.5 nM (active)
same,Potency,[5],37.2 nM (active)
same,Potency,[8],33.2 nM (active)
O=c1[nH]cnc2[nH]ncc12,Potency,[1],inactive
same,Potency,[2],inactive
same,viability,[3],124%
same,Potency,[4],inactive
same,Potency,[5],inactive
same,Potency,[6],1.3 nM (active)
same,Potency,[7],inactive
same,Potency,[8],inactive
same,Potency,[9],inactive
COc1ccc2c(c1)c(CC(=O)O)c(C)n2C(=O)c1ccc(Cl)cc1,Potency,[1],inactive
same,Potency,[2],inactive
same,viability,[3],114%
same,Potency,[4],inactive
same,Potency,[5],inactive
same,Potency,[6],inactive
same,Potency,[7],inactive
same,Potency,[8],inactive
same,Potency,[9],inactive
CN1CCN(C2=Nc3cc(Cl)ccc3Nc3ccccc32)CC1,Potency,[1],inactive
same,Potency,[2],inactive
same,Potency,[5],inactive
same,Potency,[6],20900 nM (active)
Cn1c(=O)c2c(ncn2C)n(C)c1=O,Potency,[1],inactive
same,Potency,[2],inactive
same,Potency,[4],inactive
same,Potency,[5],inactive
same,Potency,[6],inactive
same,Potency,[7],inactive
same,Potency,[8],inactive
same,Potency,[9],inactive
O=c1c(-c2ccc(O)cc2)coc2cc(O)ccc12,Potency,[1],inactive
same,Potency,[2],inactive
same,viability,[3],112%
same,Potency,[5],23500 nM (active)
same,Potency,[6],16600 nM (active)
same,Potency,[7],inactive
same,Potency,[8],inactive
same,Potency,[9],inactive
